Hits are enriched below; roughly 1.3% of the tested compounds scored in any of these assays.
IL-2 act = activators of IL-2; IL-2 activation reporter assay, cell-based qHTS; stimulated with anti-CD3/CD4/CD28 beads; in transgenic mouse T cells; 360,000 compounds, 0.065% hits; activation, % (series mostly up to about 46 µM)
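First, unstimulated transgenic mouse T cells were exposed to compound for 60 min. Next, anti-CD3/anti-CD4-coated beads with anti-CD28 were added. Finally, after 18 h at 37 degrees C, EGFP and DsRed were imaged.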
TRPML1 blocker = blocks the human TRPML1 channel; Q9GZU1; TRPML1-inducible cells, Ca2+ dye fluorescence, FDSS; active compounds read low; inhibition of EC80 agonist-evoked calcium signal; activity change, negative = inhibition, % (concentration not given with the values); 390,000 compounds, 0.02% hits; AID 624415; in the data active = activity change below about -50%; inconclusive = between about -30% and that limit;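 note: stimulus is agonist 54-4 at its EC80 concentration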
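Tet-induced TRPML1-DL cells loaded with Ca8 no-wash calcium dye were read kinetically on FDSS. Compound addition was followed by EC80 agonist 54-4 (4 uM final); inhibition was read over 110 s.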
PTAP TSG101 blk = blocks PTAP/TSG101 interaction to inhibit HIV-1 budding. Fluorescence polarization, FITC-PTAP peptide / Tsg101 binding. 340,000 tested, under 10 active. Potency, µM (series often up to 115 µM), most hits filed as inhibitors. Q99816; active = well fitted inhibition curve with a large enough effect in the main read-out, with a control signal flat, not every such curve was filed as active; inconclusive = small, poorly fitted or top-dose-only effect, or effect the other way, or a change in a side signal; inactive = no such curve, though single readings can be large or run the other way
Target sequence (Q99816 whole entry, looked up): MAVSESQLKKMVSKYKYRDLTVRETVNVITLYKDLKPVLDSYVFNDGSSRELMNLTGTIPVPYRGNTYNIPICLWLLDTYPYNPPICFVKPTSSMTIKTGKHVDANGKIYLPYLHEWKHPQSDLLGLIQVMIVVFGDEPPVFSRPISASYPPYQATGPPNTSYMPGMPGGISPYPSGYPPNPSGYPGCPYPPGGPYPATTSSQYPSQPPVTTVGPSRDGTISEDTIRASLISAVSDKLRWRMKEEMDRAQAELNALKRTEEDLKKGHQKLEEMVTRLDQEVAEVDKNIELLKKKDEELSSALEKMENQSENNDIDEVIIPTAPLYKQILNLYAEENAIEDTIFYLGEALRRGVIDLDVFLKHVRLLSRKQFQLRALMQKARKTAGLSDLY
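Steps: Tsg101 binding domain dispensed (10 uM final), compounds pinned in DMSO, FITC-labeled PTAP-motif peptide added (50 nM final); after 20 min binding at room temperature, polarization measured.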
TRPML1 agonist = agonists of human TRPML1 channel. Q9GZU1. TRPML1-expressing cells, Ca2+ dye fluorescence, FDSS. activation, % (test concentration not listed). 410,000 compounds, 0.12% hits. AID 624414
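Kinetic FDSS Ca2+ read in Tet-induced TRPML1-DL cells (ABD Ca8 dye plus quencher, 45-90 min RT loading): baseline, then compound, then 110 s agonist window; EC80 agonist 54-4 at 4uM final added afterwards for a 110 s antagonist window.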
PKM2 act = activators of human pyruvate kinase M2; P14618; purified PKM2, Kinase-Glo ATP luminescence, activation; response scale: 0% is enzyme alone, no compound; Potency, µM (series often up to 57.5 µM), hits mostly activators; 260,000 compounds, 0.34% hits; active = well fitted activation curve with a large enough effect; inconclusive = small, poorly fitted or top-dose-only effect; inactive = no such curve, though single readings can be large or run the other way; note: nearly all actives have a fitted effect of over 55% in size
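Purified hPK-M2 (>95% pure) converted ADP (0.1 mM final) to ATP with 0.5 mM PEP in 50 mM imidazole pH7.2, KCl, MgCl2, Tween 20, BSA; 1 h at room temperature. ATP detected by Kinase-Glo luminescence.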
BRCA1 expr up = BRCA1 expression activation. MCF7-BRCA1-FFLuc reporter, luminescence, 48 h; response scale: scaled: vehicle 0%, 10 µM genistein 100%. Potency, µM (doses to about 46.1 µM), actives largely listed as activators. 380,000 compounds, 1.1% hits. AID 624202; active = well fitted activation curve with a large enough effect; inconclusive = small, poorly fitted or top-dose-only effect; inactive = no such curve, though single readings can be large or run the other way; note: nearly all actives have a fitted effect of over 80% in size
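Using MCF7 cells harboring a BRCA1 firefly luciferase reporter, plated 2 h before compound pinning, the screen measured luminescence after 48 h incubation. Responses were normalized to DMSO and 10 microM genistein, then fitted for concentration-effect.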
Numbers stand for hits; 0 = inactive; ? = inconclusive; - = no result given; ! = repeats disagree. Cut-off read from the data, not from the text of the source, unless noted: active = activation above about 50%; inconclusive = mostly about 30% to 49%; inactive = weaker than that.

SMILES	IL-2 act	TRPML1 blocker	PTAP TSG101 blk	TRPML1 agonist	PKM2 act	BRCA1 expr up
CCOC(=O)C1CCN(C(=O)COC(=O)c2ccc([N+](=O)[O-])o2)CC1	0	0	0	0	-	0
CCN(C(=O)Cn1nc2c3cc(F)ccc3n(Cc3cccc(C)c3)cc-2c1=O)c1cccc(C)c1	-	0	-	0	-	-
Cc1ccc2cc(CN(Cc3ccco3)C(=O)c3ccco3)c3nnnn3c2c1	0	0	0	0	15.8µM	0
COCCn1c(SCC(=O)Nc2ccc3c(c2)OCCO3)nc2c(c1=O)SC(C)C2 (stereo not given)	0	0	0	0	0	8.91µM
CCOc1ccc(N2CC(c3nc4ccccc4n3CCCOc3ccccc3OC)CC2=O)cc1 (stereo not given)	-	0	-	0	-	-
CCN1CCN(c2ncnc3c2nnn3Cc2ccccc2)CC1	0	0	0	0	0	0
Cc1ccc(S(=O)(=O)N2C[C@@H]3[C@H]4CC[C@H](C4)[C@@H]3[C@@H](C)C2CC(=O)c2ccccc2)cc1 (stereo not given in full)	0	0	0	0	-	0
COc1ccc2nc3sc(C(=O)Nc4cc(Cl)c(OC)cc4OC)cc3cc2c1	-	0	-	0	-	0
Cc1cccc(NC(=O)Cn2nnc3ccccc32)c1	0	0	0	0	0	12.6µM
O=C(Nc1cnc2ccccn2c1=O)c1ccc(Cl)cc1	0	0	0	0	0	11µM
Cc1cc2nc(-c3ccco3)c(Cc3ccccc3C(F)(F)F)n2c(C)c1Br	0	-	-	0	-	0
CCOC(=O)N1CCN(Cc2nc3cc(NC(=O)c4ccc(OC)cc4)ccc3n2C(C)C)CC1	-	0	-	0	-	-
CC(=O)Nc1ccc(NC(=O)C(C)Sc2nnc(-c3ccc4c(c3)OCO4)o2)cc1 (stereo not given)	0	0	0	0	-	0
O=c1[nH]cnc2sc(-c3ccccc3)cc12	0	0	0	0	0	12.6µM
c1ccc(-c2ccc3ccccc3n2)cc1	0	0	0	0	-	11.2µM
CCC(C(=O)Nc1cc(OC)ccc1OC)n1c(C)c2cnn(-c3ccccc3)c(=O)c2c1C (stereo not given)	-	0	-	0	-	0
Nc1nonc1-n1nnc(C(=O)N/N=C/c2ccc(OCc3cccc(Cl)c3)cc2)c1CN1CCCCC1	0	0	0	0	-	2.5µM
CSc1cccc(NC(=O)N2CCN(c3cc(-c4noc(C)n4)ccc3C)CC2)c1	-	0	-	0	-	0
Cc1nc(COC(=O)c2c(C)nn(-c3ccccc3)c2C)cs1	0	0	0	0	0	13µM
O=C(Nc1ccccc1)c1ccc(-n2nncc2-c2ccccc2)cc1	-	-	-	0	-	0
COc1cccc(NC(=O)Nc2ccc3nsnc3c2)c1	0	0	0	0	0	7.08µM
CC(C)(C)n1ncc2c(=O)n(CC(=O)OCc3ccccc3)cnc21	0	0	0	0	0	0
O=C(NCc1cccnc1)c1cc(-c2ccco2)on1	0	0	0	0	22µM	0
O=C(C[N+]12CCCc3cccc(c31)CCC2)c1ccccc1	-	-	-	0	-	-
CCOC(=O)CNC(=O)c1sc(NC(=O)c2ccccc2F)nc1C	0	0	0	0	0	?
SMILES	IL-2 act	TRPML1 blocker	PTAP TSG101 blk	TRPML1 agonist	PKM2 act	BRCA1 expr up
Oc1[nH]c2ccccc2c1N=Nc1ccc(F)cc1	191	0	?	0	0	0
Cc1ccc(C)c(CSc2nc3c([nH]c4ccccc43)c(=O)n2C)c1	-	0	-	0	-	-
Cc1cc(C)c(C#N)c(SCC(=O)CC(=O)OC(C)C)n1	0	0	0	0	0	0
C/C(=N\NC(=O)c1cccc(C)c1O)c1ccc(NC(=O)Cc2ccccc2)cc1	0	0	0	0	-	5µM
CCCNC(=O)Cn1c(=O)/c(=C/c2ccc(-c3ccc([N+](=O)[O-])cc3)o2)s/c1=C\C(=O)C(C)(C)C	78.4	0	?	?	-	0
c1ccc(CNc2ncnc3c2ncn3Cc2ccccc2)cc1	-	-	-	0	-	0
O=C1c2ccccc2NC(c2cn[nH]c2-c2ccccc2)N1O (stereo not given)	0	-58	0	0	0	0
O=c1/c(=C\c2cccnc2)sc2nc3ccccc3n12	0	0	0	0	0	12.6µM
Cc1ccc(NC(=O)CSc2nccn2C2CCCC2)cc1	-	0	-	0	-	-
CCOC(=O)C1CCN(C(=O)c2ccc3c(c2)sc2nc(-c4ccccc4)cn23)CC1	-	0	-	0	-	-
CN(C)c1ccc(/C=C/C(=O)c2ccccc2O)cc1	0	0	0	0	0	3.2µM
COc1c(C(=O)NNC(=O)c2ccccc2Cl)csc1Br	0	0	0	0	0	10µM
Fc1ccccc1CSc1ccc(-c2ccco2)nn1	0	0	0	0	0	?
OC(c1ccccc1)(c1nc(/C=C/c2ccccc2)cs1)C(F)(F)F (stereo not given)	0	-	-	0	-	0
O=C(Cn1cnnn1)Nc1cccc(S(=O)(=O)N2CCCCC2)c1	0	0	0	0	0	0
COC(=O)c1sc(NC(=O)c2cc(C)on2)nc1C	0	0	0	0	0	10µM
C(=Nc1ccc(/C=C/c2ccnc3ccccc23)cc1)c1ccc2c(c1)OCO2	-	-	-	0	-	0
CCNS(=O)(=O)c1ccc(NC(=O)c2ccc(Cn3cc([N+](=O)[O-])cn3)o2)cc1	0	0	0	0	18µM	0
Cc1ccc(CSc2ccc(-c3ccco3)nn2)cc1	0	0	0	0	0	3.5µM
O=c1c(-c2ccc3c(c2)OCCO3)coc2cc(OC3OC(CO)C(O)C(O)C3O)ccc12 (stereo not given)	0	0	0	0	0	?
N#C/C(=C\C=C\c1ccccc1)c1nc(-c2ccc3c(c2)OCO3)cs1	95	0	?	0	0	0
CN1C(=O)/C(=C\C=C2/CCCN2C)N(C)C1=S	0	0	0	0	0	0
CCOc1ccc(NC(=O)c2oc3ccccc3c2NC(=O)Cc2ccc(OC)c(OC)c2)cc1	-	0	-	0	-	11.2µM
O=C(NCCCO)C(=O)NCC(c1ccc2c(c1)OCO2)N1CCOCC1 (stereo not given)	-	0	-	0	-	-
C=CCC1[C@H](C)[C@H]2[C@@H]3CC[C@@H](C3)[C@H]2CN1S(=O)(=O)c1ccc(C)cc1 (stereo not given in full)	0	0	0	54	-	0
SMILES	IL-2 act	TRPML1 blocker	PTAP TSG101 blk	TRPML1 agonist	PKM2 act	BRCA1 expr up
CCOc1cc(-c2noc(-c3cccnc3)n2)ccc1OC	0	0	0	0	0	0
COc1ccc(CO/N=C/c2c(C)[nH]c(=O)[nH]c2=O)cc1	0	0	0	0	25µM	0
COc1ccc(-c2cn(Cc3ccc(C)cc3)nn2)cc1	0	0	-	0	0	8.9µM
O=[N+]([O-])c1cccc(C=NN2CCCCCC2)c1	0	0	0	0	-	12.6µM
CCOC(=O)Nc1sc2c(c1C(N)=O)CCC(C)C2 (stereo not given)	0	0	0	0	0	0
O=C1c2cc(S(=O)(=O)N3CCOCC3)ccc2-c2ccc(S(=O)(=O)N3CCOCC3)cc21	-	-	-	0	-	0
CC(C)OC(=O)c1cccc(NC(=O)Cn2nnc3sc4c(c3c2=O)CCCC4)c1	-	0	-	0	-	-
CC1CCc2nc3sc4c(c3c(N)c2C1)CCCC4 (stereo not given)	0	0	0	0	0	?
